The structures appear in SMILES notation. Where a name gives a salt, the structure may show the parent alone. A number with no mark means an inactive call.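 Rule for the calls: for the amine columns active = adjusted P below 0.05 in both replicates with a change the same way and a mean fold change under 0.8 or over 1.25; inactive = the rest.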

For the assay, the system named is Ruminococcus gnavus DSM 108212. As to the kind of experiment: fold change of 2-Phenylethylamine concentration vs plate DMSO controls (fold change (ratio)); higher = more amine produced, active = hit call of the paper (significant change in both replicates, either direction). Conditions: incubation time: 27 h, anaerobic, 37 °C. In a few lines:
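Using LC–triple-quadrupole MS with dynamic MRM, amines were quantified against external calibration curves and corrected for drift within each batch. Samples were whole anaerobic mGAM cultures of four gut strains, grown 27 h at 37 °C from OD 0.1 before 1:1 dilution, extracted with cold acetonitrile/methanol containing 0.1% formic acid and centrifuged. Compounds were present at 20 µM final (sweeteners at 50 µM final). The numbers are fold changes versus plate DMSO controls, each the mean of 2 biological replicates.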
Take `CCCSS/C(CCO)=C(/C)N(C=O)Cc1cnc(C)nc1N` [Prosultiamine] (20 µM): the “fold change of 2-Phenylethylamine concentration” value (from here on “fold change”) was 1.16.
Under `CN(C)CCOC(c1ccccc1)c1ccccc1.Cn1c(=O)c2[nH]c(Cl)nc2n(C)c1=O` [Dimenhydrinate] (20 µM) stands 1.03; under `CCCCCCCN(CC)CCCC(O)c1ccc(NS(C)(=O)=O)cc1` (stereo unspecified) [Ibutilide fumarate] (20 µM), 0.903; under `Cc1cccc(Nc2ccncc2S(=O)(=O)NC(=O)NC(C)C)c1` [Torsemide] (20 µM), 1.24.
Under `C=C1c2cccc(O)c2C(O)=C2C(=O)[C@]3(O)C(O)=C(C(N)=O)C(=O)[C@@H](N(C)C)[C@@H]3[C@@H](O)[C@H]12` [Methacycline hydrochloride] (20 µM) stands 0.58; under `O=C(O)CNC(=O)C(CS)Cc1ccccc1` (stereo unspecified) [Thiorphan] (20 µM), 1.02; under `CCn1cc(C(=O)O)c(=O)c2cc(F)c(N3CCNCC3)nc21` [Enoxacin] (20 µM), 0.905.
The figure for `Cc1ccc(-c2ncc(Cl)cc2-c2ccc(S(C)(=O)=O)cc2)cn1` [Etoricoxib] (20 µM) is 1.19; for `CNC(=O)OCc1cccc(COC(=O)NC)n1` [Pyricarbate] (20 µM) it is 1.06; for `N#Cc1cc(NC(=O)C(=O)O)c(Cl)c(NC(=O)C(=O)O)c1` [Lodoxamide] (20 µM) it is 0.934.
Take `CNC1(C)C2CCC(C2)C1(C)C` (stereo unspecified) [Mecamylamine hydrochloride] (20 µM): the “fold change” value is 1.06.
`CCOC(=O)[C@H](CCc1ccccc1)N[C@@H](C)C(=O)N(CC(=O)O)C1Cc2ccccc2C1` [Delapril Hydrochloride] (20 µM): the “fold change” value was 0.905.
The figure for `CN1[C@@H]2CC[C@H]1C[C@@H](OC(c1ccccc1)c1ccccc1)C2` [Benztropine mesylate] (20 µM) is 1; for `C[N+]1(CCCCC[N+]2(C)CCCC2)CCCC1` [Pentolinium bitartrate] (20 µM) it is 0.943.
Under `CC(=O)Oc1cc(C(F)(F)F)ccc1C(=O)O` [Triflusal] (20 µM) stands 1.02; under `COc1ccc2cc(CCC(C)=O)ccc2c1` [Nabumetone] (20 µM), 0.946; under `CN1C(=O)CC(c2ccccc2)C1=O` (stereo unspecified) [Phensuximide] (20 µM), 1.02.
Under `CC(N)CCCC(C)(C)O` (stereo unspecified) [Heptaminol hydrochloride] (20 µM) stands 1.05; under `CN(C)CCOC(c1ccc(Cl)cc1)c1ccccn1` (stereo unspecified) [Carbinoxamine maleate salt] (20 µM), 1.1; under `C=CCN1CCCC1CNC(=O)c1cc2nn[nH]c2cc1OC` (stereo unspecified) [Alizapride hydrochloride] (20 µM), 1.
For the compound `CC1(C)O[C@@H]2C[C@H]3[C@@H]4C[C@H](F)C5=CC(=O)C=C[C@]5(C)[C@H]4[C@@H](O)C[C@]3(C)[C@]2(C(=O)CO)O1` [Flunisolide] (20 µM), the “fold change” value is 1.51.
Under `C=CC(N)CCC(=O)O` (stereo unspecified) [Vigabatrin hydrochloride] (20 µM) stands 1; under `CC(N)C12CC3CC(CC(C3)C1)C2` (stereo unspecified) [Rimantadine hydrochloride] (20 µM), 0.987.
The figure for `O=C(O)c1cc(-c2ccc(F)cc2F)ccc1O` [Diflunisal] (20 µM) is 1.1.
Under `OC[C@H]1O[C@@H](O[C@@H]2[C@@H](CO)OC(O)(CO)[C@H]2O)[C@H](O)[C@@H](O)[C@H]1O` (mixture of isomers) [Lactulose] (50 µM) stands 0.98; under `COc1ccc2c3c1O[C@H]1C[C@@H](O)C=C[C@@]31CCN(C)C2` [Galanthamine hydrobromide] (20 µM), 1.
Consider `O=C(CCNNC(=O)c1ccncc1)NCc1ccccc1` [Nialamide] (20 µM), for which the “fold change” value is 1.01.
The figure for `CC(C)OC(=O)C(C)(C)Oc1ccc(C(=O)c2ccc(Cl)cc2)cc1` [Fenofibrate] (20 µM) is 1.05; for `Cc1ccc2c(c1)c1c3n2CCNC3CCC1` (stereo unspecified) [Pirlindole mesylate] (20 µM) it is 1.08; for `CC[N+](C)(C)Cc1ccccc1Br` [Bretylium tosylate] (20 µM) it is 1.05.
As for `COC(=O)[C@H](Cc1ccccc1)NC(=O)[C@H](CC(=O)O)NCCCc1ccc(OC)c(O)c1` [Advantame] (50 µM), the “fold change” value was 0.9.

For the origin of these results see the supplement of paper PMC12494721.
